TGFb SMAD3 inh: TGF-b pathway inhibition | hit rate 1.2% among 410,000 | HepG2 CAGA-GFP TGF-b/SMAD3 reporter, GFP fluorescence, 18 h; TGF-beta stimulated, 500 pg/mL final | Potency, µM (titrated, usually from 46.1 µM), for the others: top-dose activity, negative = inhibition, usual class: inhibitors | AID 588855; note: potency is the fitted concentration of half-maximal effect; % is set by controls: 0 for no effect and ±100 for the full control effect; nearly all actives have a fitted effect of over 65% in size
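First, reporter cells (HEPG2 CAGA-GFP) rested 2 h at 37 degrees C. Next, compounds were pinned in and TGF-beta added to 500 pg/mL final. After 18 h, GFP was imaged per cell and summed per well.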
DT40 TDP1 no CPT: qHTS for Inhibitors of human tyrosyl-DNA phosphodiesterase 1 (TDP1): qHTS in cells in absence of CPT; DT40 Tdp1-/- hTDP1 cells, no CPT, ATP luminescence, 48 h; Potency, µM (highest dose often 46.2 µM), for the others: top-dose activity change, negative = growth inhibition, hits mostly inhibitors; hit rate 15% among 420,000; AID 686978, 2013; note: potency is the fitted concentration of half-maximal effect; % is set by controls: 0 for no effect and ±100 for the full control effect; nearly all actives have a fitted effect of over 55% in size
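Compound effects on proliferation are scored in DT40 Tdp1-/-;hTDP1 cells in the absence of CPT. ATP levels (CellTiter-Glo luminescence) are recorded after a ≥48 hr, 37 °C incubation.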
S-ASM inh: inhibitors of human secretory acid sphingomyelinase; P17405; placental ASM, HMU-PC fluorogenic substrate, 60 min; Potency, µM (doses to about 57.5 µM), for inactives: at the top dose activity change, negative = inhibition, most hits filed as inhibitors; hit rate 0.006% among 340,000; note: potency is the fitted concentration of half-maximal effect
Target sequence (P17405 47-631 limits assumed): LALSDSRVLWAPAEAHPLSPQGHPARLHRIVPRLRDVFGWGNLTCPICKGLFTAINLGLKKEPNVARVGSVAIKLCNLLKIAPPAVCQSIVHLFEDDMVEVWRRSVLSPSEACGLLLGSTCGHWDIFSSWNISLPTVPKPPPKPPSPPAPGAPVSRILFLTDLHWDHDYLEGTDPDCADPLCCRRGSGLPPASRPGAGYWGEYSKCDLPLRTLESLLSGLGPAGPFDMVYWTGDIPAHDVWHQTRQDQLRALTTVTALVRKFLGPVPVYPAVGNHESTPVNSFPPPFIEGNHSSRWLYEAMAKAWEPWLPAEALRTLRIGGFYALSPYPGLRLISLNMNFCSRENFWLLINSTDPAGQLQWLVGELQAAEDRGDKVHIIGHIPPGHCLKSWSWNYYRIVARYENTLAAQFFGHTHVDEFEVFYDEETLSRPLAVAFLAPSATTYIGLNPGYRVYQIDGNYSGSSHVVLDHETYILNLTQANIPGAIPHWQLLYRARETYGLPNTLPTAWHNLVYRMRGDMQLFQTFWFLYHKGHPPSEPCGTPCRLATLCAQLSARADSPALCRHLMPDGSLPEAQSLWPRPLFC
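Steps: dispense placental human ASM, pin compound, wait 10 min at room temperature, add HMU-PC0 substrate at 9 uM final, incubate 60 min at 37 °C, add stop solution raising pH to 10, read fluorescence.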
DT40 TDP1 CPT: DT40-hTDP1 cell growth loss with CPT. chicken DT40 Tdp1-/-;hTDP1 cells + 20 nM CPT, ATP luminescence, 48 h. Potency, µM (series often up to 46.2 µM), for the others: at the highest dose activity change, negative = growth inhibition, usual class: inhibitors. hit rate 12% among 420,000. AID 686979; note: potency is the fitted concentration of half-maximal effect; % is set by controls: 0 for no effect and ±100 for the full control effect; nearly all actives have a fitted effect of over 55% in size
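Chicken DT40 Tdp1-/- cells stably complemented with human TDP1 were seeded at 400 cells/well in medium containing 20 nM camptothecin, exposed to pin-transferred compounds, and grown at 37 °C for at least 48 hr. Viability was read as ATP luminescence.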
IL1B secr inh: blocks inflammasome-driven IL-1 beta release; THP-1 LPS/ATP IL-1B secretion, AlphaLISA, 16 h; stronger effect = lower value; activity change, % at 57.5 µM; hit rate 4.7% among 360,000; AID 743279; in the data active = activity change below about -50%; inconclusive = mostly about -30% to -49%; note: % is set by controls: 0 for no effect and ±100 for the full control effect
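THP-1 cells pretreated 1 hr with compounds (up to 57.5 uM final), then stimulated with LPS (250 ng/mL final) plus ATP (1.25 mM final); secreted IL-1B measured by AlphaLISA after 16 hr, decreased signal indicating inhibition.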
HepG2 viability: kills HepG2 cells in TGF-b inhibitor counter-screen | HepG2 CAGA-GFP viability, ATP luminescence, 18 h | hit rate 0.76% among 410,000 | Potency, µM (highest dose often 46.1 µM), for inactives: at the top dose activity change, negative = cytotoxicity, actives largely listed as cytotoxic; note: potency is the fitted concentration of half-maximal effect
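HepG2 CAGA-GFP cells (1000/well, DMEM with 1% FBS) received compound, then TGF-beta at 500 pg/mL final, and were incubated 18 hours at 37 degrees C. Viability was read by CellTiter-Glo luminescence. Media-only wells were set as complete cell-killing and DMSO as no toxicity.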
* hit, by the source's call; ? = inconclusive; . = no result given; [ ] = dose if it differs, or a comment. Most compounds without a hit are left out; they make up all but 19% or so of the library. Unless noted, calls come from the whole dose curve; as a rule, active = well fitted curve in the direction sought with a large enough effect; inconclusive = small, poorly fitted or top-dose-only effect, or another doubt; inactive = no such curve, though single readings can be large; an effect the other way counts as inactive or inconclusive.

SMILES	TGFb SMAD3 inh	DT40 TDP1 no CPT	S-ASM inh	DT40 TDP1 CPT	IL1B secr inh	HepG2 viability
Cc1ccc(C(=O)c2nccn2C)cc1C	-9.9%	-17.0%	-1.9%	3.7%	-13.9	-2.8%
COc1ccc(C(=O)CC(=O)Nc2ccc([N+](=O)[O-])cc2)cc1	?	?	-3.1%	16.4µM*	?	-48.3%
COc1cc(NC(=O)Cc2cccs2)cc(OC)c1	10.3%	18.4µM*	2.1%	?	-2.3	23.6%
CC(C)C[C@H]1CN([C@@H](CC(C)C)CN2CCC[C@H]2CN2C(=O)C(=O)NC[C@@H]2Cc2ccc(O)cc2)C(=O)C(=O)N1CC1CCCCCC1	.	?	.	?	-52.4*	.
Cc1ccc(C2(c3noc(CN(C)Cc4cnn(C)c4)n3)CCCC2)cc1	-15.5%	?	3.0%	20.6µM*	-22.2	-16.0%
O=C(N[C@@H](Cc1ccccc1)C(=O)CCl)OCc1ccccc1	?	2.31µM*	-4.2%	2.31µM*	-111.1*	-76.2%
NC(=O)CCCn1c(C(=O)c2ccc(Cl)cc2)c2ccc([N+](=O)[O-])cc2[n+]1[O-]	?	8.2µM*	-15.5%	3.66µM*	-10.1	-33.5%
C=C(C)CSc1cc(C)nc2c(-c3ccccc3)c(C)nn12	-22.3%	?	-9.4%	?	-6.0	-15.6%
O=C(NN1CCOCC1)c1cccc(Cl)c1	-10.7%	20.6%	-1.3%	-4.3%	15.0	-1.4%
Cc1cc(/C=C2/SC(=S)N(c3cccc(C(F)(F)F)c3)C2=O)c(C)n1-c1cccnc1	0.9%	0.731µM*	?	0.731µM*	?	-25.3%
Cc1ccccc1NC(=O)Nc1ccc2nc(N3CCN(C)CC3)cc(C)c2c1	34.9%	?	.	?	.	-6.7%
Nc1nonc1-n1nnc(C(=O)N/N=C/c2cccs2)c1-c1ccc2c(c1)OCO2	-12.2%	-27.9%	-2.2%	?	-11.2	-0.7%
COc1ccc(NC(=O)CNC(=O)c2ccc([N+](=O)[O-])cc2)cc1	-2.4%	13.2%	0.0%	6.6%	16.0	9.7%
COc1cccc(Nc2nnc(SCN3C(=O)c4ccccc4C3=O)s2)c1	-2.1%	-12.4%	3.1%	-10.1%	24.8	-42.1%
O=S(=O)(c1ccc(NC(=S)N2CCCCC2)cc1)N1CCCCC1	0.4%	?	.	?	29.9	0.3%
COc1ccc(C(=O)N2CCN(C(=O)COc3ccccc3)CC2)cc1OC	7.4%	.	.	.	.	-5.2%
Cc1cc(SCC(=O)Nc2ccccc2)n2ncc(-c3ccccc3)c2n1	?	-55.7%	-3.8%	?	-54.7*	-87.8%
Cc1ccc(-c2nn(-c3ccccc3)cc2C(=O)N2CCN(C3CCS(=O)(=O)C3)CC2)cc1 (stereo not given)	-5.1%	16.8%	4.8%	-13.4%	-9.0	-6.1%
Cc1cc(Cl)ccc1N(CC(=O)N(C)Cc1ccccc1)S(C)(=O)=O	3.8%	-29.8%	.	-25.3%	2.6	-1.7%
S=C(NCc1ccco1)N/N=C/c1ccncc1	4.1%	-3.0%	1.9%	0.0%	12.0	-6.7%
CCOc1ccc2[nH]c3c(NCCc4ccc(OC)c(OC)c4)ncnc3c2c1	-11.5%	2.91µM*	-2.3%	4.11µM*	-96.5*	-59.8%
O=c1oc2cc(O)ccc2cc1-c1nc(-c2ccc(Cl)c(Cl)c2)cs1	67.9%	-7.0%	.	0.3%	.	-22.0%
CCC(C)(C)c1ccc(OCCCC[n+]2ccc(C)cc2)c(C(C)(C)CC)c1	15.8µM*	1.16µM*	-21.2%	2.31µM*	-95.1*	12.6µM*
CN1C(=O)S/C(=C/c2cccnc2)C1=O	-5.9%	-27.0%	3.3%	?	-3.4	4.0%
COc1ccc(OC(C)C(=O)Nc2ccc([N+](=O)[O-])cc2)cc1 (stereo not given)	-11.2%	20.6µM*	1.7%	?	0.0	-8.9%
SMILES	TGFb SMAD3 inh	DT40 TDP1 no CPT	S-ASM inh	DT40 TDP1 CPT	IL1B secr inh	HepG2 viability
Cc1ccccc1NC(=O)C1CCCN(S(=O)(=O)c2cccc3cccnc23)C1 (stereo not given)	1.7%	?	-2.5%	?	18.5	9.1%
CC(=O)Oc1ccc(OC(C)=O)c(SCCCCCCl)c1	?	2.91µM*	-3.0%	2.06µM*	-62.9*	24.2%
O=C(C[n+]1cnn(CC(=O)c2ccc(Cl)cc2Cl)c1)c1ccc([N+](=O)[O-])cc1	-11.1%	?	-3.2%	?	-70.9*	-68.8%
Cc1nn2c(N)c(-c3ccccc3)cnc2c1-c1ccc(Cl)cc1	?	?	82.9%	16.4µM*	-68.8*	-35.1%
COCC1CCCN(Cc2ccc3c(c2)CN(C(=O)c2cn4ccc(C)cc4n2)CCO3)C1 (stereo not given)	.	-16.6%	.	-11.2%[9.04 µM]	.	.
CCOC1=C2CN(S(=O)(=O)c3ccc(C)cc3)C(c3cccc(Cl)c3)CC2NC(c2ccccc2)C1 (stereo not given)	.	?	.	18.4µM*	-14.5	.
C=CCN(Cc1nc(-c2ccc(OC)c(OC)c2)oc1C)C1CCS(=O)(=O)C1 (stereo not given)	0.0%	-15.9%	1.4%	4.9%	-7.5	-44.2%
CC(=O)Nc1ccc(N2CCOCC2)c(Cl)c1	-20.0%	6.5%	1.3%	-4.0%	-12.4	-10.5%
O=C(NCc1ccco1)c1c(F)c(F)c(F)c(C(=O)NCc2ccco2)c1F	-22.5%	5.4%	-6.0%	14.8%	-130.8*	-13.4%
CCCn1nc(C(=O)Nc2ccc3nc(N4CCOCC4)sc3c2)ccc1=O	-20.1%	10.3µM*	-2.7%	9.2µM*	17.3	-16.3%
O=C(NCc1nnc(SCC(=O)N2CCN(c3ccccc3)CC2)o1)c1c(F)cccc1Cl	-2.4%	-20.3%	5.7%	-20.6%	19.8	-0.8%
Cc1cccc(-n2c(SCC(=O)NCc3ccc4c(c3)OCO4)nc3ccccc3c2=O)c1	6.8%	?	2.2%	?	-15.8	-0.8%
COc1ccc(C2OC(CCc3ccccc3)CC3=C2C(=O)OC(C)(C)O3)cc1 (stereo not given)	?	?	.	?	?	-13.0%
CC(=O)Nc1ccc(Oc2sc(C(=O)c3ccccc3)c(N)c2C#N)cc1	10µM*	?	-10.9%	?	-59.7*	-2.9%

Screening results as filed in PubChem BioAssay.
